Screening data deposited in PubChem BioAssay by National Center for Advancing Translational Sciences (NCATS).
Pf growth 96h = inhibits malaria parasite growth, 96 h | P. falciparum luciferase reporter growth, 96 h | Potency, µM (series often up to 28.7 µM), for the others: at the top dose activity change, negative = inhibition, usual class: inhibitors | actives 6.9% (n = 320,000); further: potency means the concentration at half of the fitted maximal effect; on the % scale 0 is the no-effect control and ±100 the full control effect
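Parasite growth measured via integrated firefly luciferase reporter in P. falciparum. Infected erythrocytes at 2% hematocrit, 0.05% parasitemia final were treated 96 hours at 37 C under 5% CO2, and luminescence was read.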
Pf growth 48h = P. falciparum growth inhibition at 48 hours (one generation); actives 5.9% (n = 310,000); P. falciparum luciferase growth in erythrocytes, 48 h; AID 504832; Potency, µM (top dose mostly 28.7 µM), inactives show at the highest dose activity change, negative = inhibition, hits mostly inhibitors; further: potency means the concentration at half of the fitted maximal effect; on the % scale 0 is the no-effect control and ±100 the full control effect
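Luminescence readout; reporter = integrated firefly luciferase in P. falciparum. RBC culture at 2% hematocrit, 0.1% parasitemia final, 37 C/5% CO2; decreased signal taken as growth inhibition.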
HCMV antiviral = inhibitors of human cytomegalovirus. HFF cells, HCMV-luciferase reporter, 72 h; stronger effect = lower value. activity change, negative = inhibition, % at 57.5 µM. actives 4.5% (n = 410,000); in the data active means activity change below about -60%; inconclusive means no clear call, values can overlap the other calls; inactive means above about -39%; further: on the % scale 0 is the no-effect control and ±100 the full control effect
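Two-dose cell screen: HFF monolayers treated with compounds and infected with luciferase-expressing HCMV at 1 PFU/cell, 72 h at 37C, then lysed for luciferase measurement.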
Shiga toxin inh = inhibitors of Shiga toxin in Vero cells. actives 9.2% (n = 290,000). inhibition, % at 38.7 µM. AID 2315. Vero cells, Shiga toxin protein synthesis inhibition reporter; in the data active means inhibition mostly above about 28%, no sharp cut-off; inactive means mostly below about 43%; further: 0% is about no effect
CHX counter = counter-screen for Shiga toxin inhibitors: cycloheximide protein synthesis inhibition; cell reporter, cycloheximide protein synthesis inhibition counterscreen; max response, %; actives 12% (n = 300,000); in the data active means max response mostly above about 13%, no sharp cut-off; inactive means mostly below about 14%; further: read at 38.3 µM for the half of the compounds with a filed dose; 0% is about no effect
HCV inhibitor = inhibitors of hepatitis C virus infection. Huh7.5.1 HCVcc-Cre infection, luciferase reporter, 44 h. Potency, µM (highest dose often 41.8 µM), inactives show top-dose activity change, negative = inhibition, actives largely listed as inhibitors. actives 3.4% (n = 340,000). AID 651820; further: potency means the concentration at half of the fitted maximal effect; on the % scale 0 is the no-effect control and ±100 the full control effect
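Luciferase read-out (15 sec integration) after a 15 min room-temperature substrate step quantifies HCVcc-Cre infection. Cells, 1,000 per well, had compound added 4 h post-plating, then virus at ~0.5 moi, and were cultured 44 h.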
The depositor's hits bear a star; ? = inconclusive; · = no result given. Shown are actives, neighbours in structure and some others; about 21% of the full set was active somewhere. Unless noted, the call rests on the fitted dose curve; in most records, active means well fitted inhibition curve with a large enough effect; inconclusive means small, poorly fitted or top-dose-only effect, or another doubt; inactive means no such curve, though single readings can be large or run the other way.

SMILES	Pf growth 96h	Pf growth 48h	HCMV antiviral	Shiga toxin inh	CHX counter	HCV inhibitor
CSc1ccc(/C=C/C(=O)OCC(=O)NC2CCS(=O)(=O)C2)cc1 (configuration not stated)	?	-22%	0	·	·	12%
CCOC(=O)C1(Cc2cccc(F)c2)CCN(Cc2cnc(C)s2)CC1	2.3µM*	?	-33	1	-3	4%
COc1ccc(OC)c(-c2csc(NC(=O)Cc3ccc(F)cc3)n2)c1	-32%	?	10	36	17	?
CCCN1C2=NCCN2c2ccccc21	4.1µM*	-9%	12	-16	-3	6%
Cc1cc(C(F)(F)F)n2nc(-c3sccc3-n3cccc3)cc2n1	?	-16%	?	-14	-2	-24%
Cc1ccc(N=C2NC(=O)/C(=C/c3cccn3C)S2)c(C)c1	12µM*	?	?	21	6	-27%
C=CCNc1nc(-c2sc(NC(=O)C(C)(C)C)nc2C)c(-n2cc(-c3ccccc3)nn2)s1	·	·	-38	·	·	·
O=C(NC1CCCCC1)C(c1ccc2ncccc2c1)N(Cc1ccc2c(c1)OCO2)C(=O)c1ccc2c(c1)OCCO2 (configuration not stated)	?	7.4µM*	-24	-13	-1	?
O=C(N/N=C/c1ccc(F)cc1)c1cc(-c2ccccn2)nc2ccccc12	8%	-26%	-5	·	·	16%
COc1ccccc1N1CCN(C2CCCN(Cc3cccc(O)c3)C2)CC1 (configuration not stated)	1.2µM*	?	5	-3	0	-15%
c1ccc(-c2ccccc2OCCCCN2CCCCC2)cc1	18%	10µM*	?	-7	0	?
COC(=O)[C@@]1(Cc2ccc(F)cc2)[C@H]2c3cc(C(=O)N(C)C)n(Cc4ccc(Cl)c(C(F)(F)F)c4)c3C[C@H]2CN1C(=O)c1ccccc1	·	·	-25	·	·	·
CN(Cc1ccccc1)C(=O)c1ccccc1-c1ccccc1	32%	15%	-31	13	13	5%
CN(C)S(=O)(=O)N1CCc2ccc(NC(=O)c3ccc(C(F)(F)F)cc3)cc2C1	13µM*	27%	?	·	27*	7.9µM*
NC(=O)c1cccc2c3c([nH]c12)CCCC3	-10%	44%	·	87*	36*	0%
Cc1cc(C)n(-c2ccc(NN=C(C#N)C#N)cc2)n1	?	?	?	18	14	?
O=C(CNc1ccccc1F)Nc1cccc(S(=O)(=O)N2CCCCC2)c1	?	?	-1	·	·	-3%
COc1ccc(N2CCN(CCCNC(=O)C3COc4ccc(OC)cc4C3)CC2)cc1 (configuration not stated)	·	·	-14	·	·	·
COc1ccc(OCc2cc(C(=O)NCCc3ccccc3)no2)c(Cl)c1	?	20%	-17	-5	-4	?
O=[N+]([O-])c1ccc(S(=O)(=O)N2CCN(Cc3ccco3)CC2)cc1	60%	12%	6	-6	0	-6%
Cc1ccsc1/C=C(/C#N)C(=O)NCc1ccccc1	40%	33%	-30	27	12*	24%
COc1cccc(CNc2nccs2)c1O	7%	73%	-23	·	24*	25%
CCc1nn(CC(=O)N2CCN(c3cccc(C)c3)C(C)C2)c(=O)c2cc3sccc3n12 (configuration not stated)	·	·	-16	·	·	·
CC1CCCC(C)N1C(=O)c1cc(-c2ccco2)on1 (configuration not stated)	57%	14%	-5	47*	8	4%
O=[N+]([O-])c1ccc2c(c1)c1ccccc1n2CCO	?	?	-11	-5	5	-35%
SMILES	Pf growth 96h	Pf growth 48h	HCMV antiviral	Shiga toxin inh	CHX counter	HCV inhibitor
COc1ccccc1Nc1nc(C)nc(N)c1S(=O)(=O)c1ccccc1	·	·	-5	·	·	·
Cc1ccc(C)c(N2CCN(C(=O)c3cc4c(=O)n(Cc5cccs5)ccc4nc3C)CC2)c1	·	·	0	·	·	·
c1ccc(Cn2c(-c3ccccc3)c[n+]3c2SCCC3)cc1	?	1µM*	?	-11	-1	2.5µM*
CCOC(=O)C(=O)N1CCN(c2nc(-c3ccc(Cl)cc3)cs2)CC1	4.7µM*	13%	-26	·	-4	1%
C=CCN1CCN(C(=O)c2cc3c(s2)CCCC3)CC1	7%	117%	20	59	15*	0%
Cc1nc2ccccc2c(=O)n1/N=C/c1ccc(F)cc1	?	30%	14	-3	-1	2%
